In the library only some 12% were active in any assay of this set; here they are far more common.
SARS PLpro yeast – inhibitors of SARS-CoV papain-like protease in yeast; S. cerevisiae expressing SARS-CoV PLpro, growth rescue; Potency, µM (titrated, usually from 32.9 µM), for the others: at the highest dose activity, positive = growth rescue, usual class: activators; 330,000 compounds, 0.19% hits; calls by dose curve; further: 0% is about no effect; nearly all actives have a fitted effect of over 55% in size
Pf growth 48h – P. falciparum growth inhibition at 48 hours (one generation); Potency, µM (highest dose often 28.7 µM), for the others: at the top dose activity change, negative = inhibition, actives largely listed as inhibitors; P. falciparum luciferase growth in erythrocytes, 48 h; 310,000 compounds, 5.9% hits; further: on the % scale 0 is the no-effect control and ±100 the full control effect
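Luciferase-expressing P. falciparum in infected erythrocytes (2% hematocrit, 0.1% parasitemia final) in RPMI 1640/0.5% Albumax were exposed to compound for 48 hours at 37 C, 5% CO2; growth read as luminescence.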
HCV inh – HCV inhibition; Huh7.5.1 HCVcc-Cre infection, luciferase reporter, 44 h; Potency, µM (highest dose often 41.8 µM), for inactives: top-dose activity change, negative = inhibition, usual class: inhibitors; 340,000 compounds, 3.4% hits; AID 651820; further: on the % scale 0 is the no-effect control and ±100 the full control effect
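Luciferase read-out (15 sec integration) after a 15 min room-temperature substrate step quantifies HCVcc-Cre infection. Cells, 1,000 per well, had compound added 4 h post-plating, then virus at ~0.5 moi, and were cultured 44 h.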
NS1 function inh – blocks influenza NS1 protein function; Potency, µM (series often up to 46.1 µM), without a hit: at the highest dose activity, positive = more growth; 270,000 compounds, 0.4% hits; AID 2326; calls by dose curve; further: actives are rising curves; nearly all actives have a fitted effect of over 50% in size
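S. cerevisiae expressing influenza A NS1, grown in glucose, washed, then diluted 1:100 into pH 6.0 -URA galactose medium with 23 nl compound. Growth recovery read as OD600; NS1-free strain serves as control.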
AMA1 RON2 block – inhibitors of Plasmodium falciparum AMA1-RON2 interaction; 360,000 compounds, 0.2% hits; AlphaScreen AMA1-biotinylated RON2 peptide binding; Potency, µM (series often up to 58.2 µM), without a hit: at the highest dose activity change, negative = inhibition, hits mostly inhibitors;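 further: 0% = vehicle wells and -100% = peptide control; nearly all actives have a fitted effect of over 45% in size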
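AMA1 (3D7) with his tag at 25 nM final met compounds first, then biotinylated RON2 peptide at 25 nM; detection used donor plus acceptor beads, 10 µg/mL apiece, read by AlphaScreen after 30 min at room temperature.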
Pf growth 96h – P. falciparum growth inhibition at 96 hours | P. falciparum luciferase reporter growth, 96 h | Potency, µM (top dose mostly 28.7 µM), without a hit: at the highest dose activity change, negative = inhibition, usual class: inhibitors | 320,000 compounds, 6.9% hits | AID 504834; further: on the % scale 0 is the no-effect control and ±100 the full control effect
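Delayed-death screen, second-generation endpoint: infected erythrocytes, 2% hematocrit, 0.05% parasitemia final; 96 hours at 37 C, 5% CO2; luciferase detection reagent; luminescence decrease equals reduced growth.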
* hit, by the source's call; u = inconclusive; x = no result given; [ ] = another dose, or the depositor's remark. Unless noted, the call rests on the fitted dose curve; in most records, active means well fitted curve in the direction sought with a large enough effect; inconclusive means small, poorly fitted or top-dose-only effect, or another doubt; inactive means no such curve, though single readings can be large; an effect the other way counts as inactive or inconclusive. Potency means the concentration at half of the fitted maximal effect.

SMILES	SARS PLpro yeast	Pf growth 48h	HCV inh	NS1 function inh	AMA1 RON2 block	Pf growth 96h
O=c1[nH]c(SCCc2ccccc2)nc2c1CCC2	x	x	x	x	-6%	x
Cc1ccc(CN2CC(C(=O)N3CCN(c4ccccc4Cl)CC3)CC2=O)cc1 (centres undefined)	-8%	6.6µM*	u	x	-7%	12µM*
CC1(C)C(C(=O)N2CCN(c3ccc(Cl)cc3)CC2)C1(C)C	-3%	-11%	u	-47%	-4%	5%
CCCCN(CC)CCCNC(=O)c1cn(CC(C)C)c(=O)c2c1c1ccccc1n2C	-1%	13µM*	u	-4%	-4%	-25%
CCCCCCn1c(SCCCC)nc2c1c(=O)[nH]c(=O)n2C	-2%	u	10%	5%	-2%	3.3µM*
CC(=O)N1CCN(Cc2cc(=O)oc3cc(C)cc(C)c23)CC1	x	x	x	x	0%	x
CCc1ccc(NC(=O)[C@H](NC(=O)[C@@H]2Cc3ccccc3CN2)c2ccccc2)cc1	1%	-19%	4%	9%	46%	u
CCc1ccc(Nc2nnc(SCC(=O)Nc3ccc(C(=O)O)cc3)s2)cc1	-2%	4.7µM*	20%	9%	-10%	196%
C=CCOC(=O)C1=C(C)NC(SCC(=O)Nc2nccs2)=C(C#N)C1c1ccc(Cl)cc1 (centres undefined)	-4%	2.1µM*	u	6%	14%	2.1µM*
C[C@H]1CC[C@H]2C(=O)N3[C@H](c4ccccc4Br)[C@@H](C)CC[C@H]3C(=O)N2[C@@H]1c1ccccc1Br	-29%	u	-13%[8.37 µM]	28%	x	5.2µM*
O=c1c2ccccc2nc(/C=C/c2ccc3c(c2)OCO3)n1CCCO	0%	13%	-14%	-7%	10%	31%
COc1ccc(-c2ccc([C@H]3[C@@H]4C=CCC[C@@]4(C)C(=O)N3Cc3ccccc3)c(F)c2)cc1	-4%	u	u	-6%	-4%	u
Cc1ccc(C)c(Cn2nnc3c(=O)[nH]c(C4CCN(C(=O)c5cccs5)CC4)nc32)c1	12%	x	-8%	-7%	-7%	-23%
Cc1ccc(S(=O)(=O)N2CCCCC2)cc1NC(=O)Cn1ncc(Cl)c(Cl)c1=O	5%	x	0.71µM*	x	14%	x
CCN(CC)CCC(c1cc(OC)c(OC)c(OC)c1)c1c(OC)cc(OC)c2ccc(=O)oc12 (centres undefined)	-1%	u	21%[8.37 µM]	1%	14%	u
COc1ccc(N2C(=O)CC(N(CCc3ccc(OC)c(OC)c3)C(=S)Nc3ccccc3)C2=O)cc1 (centres undefined)	-11%	4.7µM*	1%	1%	2%	u
CCN1CCN(CCCNC(=O)c2ccc3c(=O)n(CCc4ccccc4)c(=O)[nH]c3c2)CC1	0%	u	10µM*	-11%	-8%	u
CCOC(=O)C1CCN(c2c(NCc3ccc(C(=O)Nc4ccc(C)cc4)cc3)c(=O)c2=O)CC1	0%	4.7µM*	u	-30%	-7%	4.1µM*
COc1ccc(COC(=O)Oc2ccc(CNC(C)=O)cc2OC)c([N+](=O)[O-])c1	2%	-10%	8%	x	-1%	2%
COc1ccc(Br)cc1C(=O)Nc1cc(C)cc(C)c1	6%	-13%	5.6µM*	-13%	0%	u
O=C1C2C(c3ccccc3)C=CC(c3ccccc3)C2C(=O)N1c1ccncc1 (centres undefined)	-1%	-9%	24%	-3%	-7%	14%
COC(=O)C1=C(c2ccc(OCc3ccccc3)cc2)C[C@@H]2CC[C@H]1N2C(=O)NCc1ccc([N+](=O)[O-])cc1	2%	x	6%	x	-16%	x
O=c1[nH]c(C2CCN(S(=O)(=O)/C=C/c3ccccc3)CC2)nc2c1nnn2Cc1ccc(F)cc1	2%	1.9µM*	-17%	u	-3%	u
O=[N+]([O-])c1cccc(-c2ccc3nnc(SCc4cccnc4)n3n2)c1	x	x	-1%	x	-11%	x
O=C(Nc1nccs1)c1ccc(COc2c(F)c(F)cc(F)c2F)cc1	-1%	u	u	-1%	84%	25%
SMILES	SARS PLpro yeast	Pf growth 48h	HCV inh	NS1 function inh	AMA1 RON2 block	Pf growth 96h
c1ccc(C[n+]2cccc3c4ccccc4ccc32)cc1	-1%	0.074µM*	u	-15%	11%	11%
CC(=O)Nc1cccc(NC(=O)CSc2nnc(Cc3cccn3C)n2-c2ccc(C)cc2)c1	2%	u	7%	-6%	31%	4.1µM*
COc1cccc(C(=O)NCC2CCN(c3ccc(S(=O)(=O)N4CCOCC4)cc3)CC2)c1	2%	12µM*	u	-7%	-13%	5.2µM*
CC1(C)CC(=O)C2=C(C1)O[C@@]1(CCCCN3C(=O)c4ccccc4C3=O)Cc3ccccc3C2O1	1%[6.58 µM]	1.7µM*	x	-8%	x	1.7µM*
Cc1cccc2cc(CN(CC3CCCO3)C(=S)Nc3ccccc3)c(=O)[nH]c12 (centres undefined)	-15%	-8%	u	-11%	-8%	125%
Cc1cc(C)c(S(=O)(=O)c2c(C)cccc2C)c(OCC(C)C)n1	-26%	12µM*	u	-39%	23%	12µM*
CCN(C[C@H]1N[C@@](CC)(C(=O)OC)[C@H]2C(=O)N(Cc3ccccc3)C(=O)[C@@H]12)S(=O)(=O)c1ccc(OC(F)(F)F)cc1	1%	x	-28%	x	5%	x
CCCC(=O)N1CCN(c2ccc(NC(=O)c3sc4ccccc4c3Cl)cc2)CC1	5%	u	0%	9%	15%	4.7µM*
CCOC(=O)C1(CCOc2ccccc2)CCN(Cc2cccc3nonc23)CC1	-1%	u	u	-6%	2%	3%
COC(=O)C1=C(c2ccc(S(C)(=O)=O)cc2)C[C@@H]2CC[C@H]1N2C(=O)NCc1ccccc1	x	x	8%	x	3%	x
COc1ccc(N2CCn3c2nc2c3c(=O)n(CCCc3ccccc3)c(=O)n2C)cc1	1%	7%	x	-7%	x	u
Cc1ccccc1NC(=O)COc1nsnc1N1CCOCC1	-1%	-10%	8%	5%	2%	22%
O=c1oc2ccccc2c(Nc2ccccc2)c1CN1CCCCC1	-1%	u	-29%	0%	-10%	u
CCn1c([N+](=O)[O-])nc2c1c(=O)[nH]c(=O)n2C	17%	-3%	11µM*	-1%	10%	u
CCCCn1nc(C(=O)NCC(c2cccs2)N2CCOCC2)c2ccccc2c1=O (centres undefined)	-2%	9.3µM*	u	x	-7%	u

Screening results from PubChem.
